Records with an inconclusive call do not appear. Active and inactive are the calls of the source. Unless noted, the call rests on the fitted dose curve.
Legend:
[1] = qHTS assay to identify small molecule agonists of the vitamin D receptor (VDR) signaling pathway - cell viability counter screen (AID 743224; active means well fitted curve in the direction sought with a large enough effect in the repeat runs; an effect the other way counts as inactive or inconclusive; further: series mostly up to about 63 µM; nearly all actives have a fitted effect of over 50% in size)
Summary of the method: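 Plated VDR-bla cells (4 h, 37C) received compound, incubated 16 h, then LiveBLAzer substrate 2 h RT; CellTiter-Glo added afterwards, luminescence read at 30 min.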

[2] = qHTS assay to identify small molecule antagonists of the vitamin D receptor (VDR) signaling pathway - cell viability counter screen (AID 743225; active means well fitted curve in the direction sought with a large enough effect in the repeat runs; an effect the other way counts as inactive or inconclusive; further: nearly all actives have a fitted effect of over 50% in size)
Summary of the method: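 Same-well multiplex: following 16 h treatment of HEK 293T cells carrying a UAS-driven beta-lactamase reporter with compound and agonist (3 nM final), and a 2 h FRET substrate step, CellTiter-Glo was added and luminescence read after 30 min.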

[3] = qHTS assay to identify small molecule agonists of the NFkB signaling pathway - cell viability counter screen (AID 1159515); further: series mostly up to about 61 µM; nearly all actives have a fitted effect of over 55% in size
Summary of the method: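 Using the same wells as the NFkB reporter read, ME-180 NFkB-bla cells given compounds for 5 hr were assessed for viability via CellTiter-Glo, with luminescence taken after a 30 min room-temperature incubation.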

[4] = qHTS assay to identify small molecule agonists of the endoplasmic reticulum stress response signaling pathway (AID 1159516; active means well fitted activation curve with a large enough effect in the signal ratio in the repeat runs, not every such curve was filed as active; the % refers to the signal ratio)
Summary of the method: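 An ESRE-bla HeLa cell assay: compounds were pin-transferred from DMSO onto overnight-plated cells and left 5 hr at 37 C. Substrate was then loaded for 2 hr at room temperature before reading fluorescence at 460 nm and 530 nm.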

[5] = qHTS assay to identify small molecule agonists of the endoplasmic reticulum stress response signaling pathway - cell viability counter screen (AID 1159517);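 further: HeLa cells carrying an ER stress response element beta-lactamase reporter; series mostly up to about 61 µM; nearly all actives have a fitted effect of over 50% in size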
Summary of the method: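 Counter-screen wells were identical to the reporter wells. Cells were plated at 1,500 per well and dosed for 5 hr, then read for luminescence 30 min after CellTiter-Glo addition.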

[6] = qHTS assay to identify small molecule antagonists of the retinoid-related orphan receptor gamma (ROR-gamma) signaling pathway - cell viability counter screen (AID 1159520; active means well fitted curve in the direction sought with a large enough effect in the repeat runs; an effect the other way counts as inactive or inconclusive; further: nearly all actives have a fitted effect of over 50% in size)
Summary of the method: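 Tet-on ROR gamma CHO cells were given compounds for 2 hr, then doxycycline hyclate at 1 uM final, and incubated 16 hr at 37 C. Viability was measured as ATP content by CellTiter-Glo luminescence.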

[7] = molecular target: Nuclear receptor ROR-gamma (Homo sapiens) (UniProt P51449); assay: qHTS assay to identify small molecule antagonists of the retinoid-related orphan receptor gamma (ROR-gamma) signaling pathway (AID 1159521; active means well fitted curve in the direction sought with a large enough effect in the repeat runs; an effect the other way counts as inactive or inconclusive)
Summary of the method: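 Inducible-expression reporter assay: doxycycline (1 uM final) switched on RORγ in CHO cells bearing a ROR response element-luciferase construct, with test compounds present from 2 h beforehand. Decreased luminescence after 16 h defined antagonist activity.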

[8] = qHTS assay to identify small molecule agonists of the AP-1 signaling pathway - cell viability counter screen (AID 1159525); further: nearly all actives have a fitted effect of over 55% in size
Summary of the method: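 AP-1-bla ME-180 cells in Opti-MEM with 0.5% dialyzed FBS, compound exposure 5 h at 37 C in 15-point titration. Viability read in the same wells as ATP content by CellTiter-Glo luminescence, normalised to tetra-n-octylammonium bromide and DMSO controls.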

[9] = qHTS assay to identify small molecule agonists of the AP-1 signaling pathway (AID 1159526)

Measured: Potency

COc1ccc2c(c1OC)C(=O)O[C@@H]2[C@H]1c2c(cc3c(c2OC)OCO3)CCN1C
inactive: all assays above

CCCCNC1CC(C)(C)NC(C)(C)C1
not listed: [1]
inactive: all other assays above

CCOc1cc(NC(C)=O)ccc1C(=O)OC
not listed: [2] | [6]
inactive: all other assays above

Nc1ccc2cc(S(=O)(=O)O)cc(O)c2c1
inactive: all assays above

CN=C(NC#N)Nc1ccc(C2=NNC(=O)CC2C)cc1 (centres undefined)
inactive: all assays above

Cc1ccc2c(c1)OCC(=O)CO2
not listed: [2] | [6]
inactive: all other assays above

CC(C)CCCC(C)(C)O
not listed: [7]
inactive: all other assays above

NNc1nnc(NN)c2ccccc12
not listed: [2] | [6]
inactive: all other assays above

CCOc1cc([N+](=O)[O-])c(OCC)cc1N1CCOCC1
not listed: [7]
inactive: all other assays above

CC1=C(C(=O)O)N2C(=O)[C@@H](NC(=O)[C@H](N)c3ccc(O)cc3)[C@H]2SC1
not listed: [1]
inactive: all other assays above

CCCCCCCCC(=O)Cl
not listed: [7]
inactive: all other assays above

CC(C)C(=O)OCc1cccc(OC(=O)[C@@H]2N3C(=O)[C@@H](NC(=O)Cc4ccccc4)[C@H]3SC2(C)C)c1
not listed: [6]
inactive: all other assays above

O=C(O)c1cc(Cl)cc([N+](=O)[O-])c1Cl
not listed: [2] | [3]
inactive: all other assays above

c1ccc2nccnc2c1
not listed: [3] | [7]
inactive: all other assays above

CC(COC(C)(C)C)OCCCO (centres undefined)
not listed: [2] | [6]
inactive: all other assays above

C=C(C)C(=O)OCC(C)(C)COC(=O)C(=C)C
inactive: all assays above

CC(=O)OC(C)OC(=O)C(C)c1ccc(-c2ccccc2)c(F)c1 (centres undefined)
inactive: all assays above

Cc1ccc(S(=O)(=O)O)c(C)c1
not listed: [3] | [8]
inactive: all other assays above

COc1ccc2c(c1)C(=O)N(CCc1ccc(S(=O)(=O)NC(=O)NC3CCCCC3)cc1)C(=O)C2(C)C
not listed: [2] | [3] | [7]
inactive: all other assays above

CC(C)(C)NC(N)=O
inactive: all assays above

O=C1c2cccc3c2[C@H](CCC3)CN1[C@@H]1CN2CCC1CC2
not listed: [1] | [3] | [8]
inactive: all other assays above

NS(=O)(=O)c1ccc(NC(=O)CCC(=O)O)cc1
not listed: [2] | [3]
inactive: all other assays above

NC(CO)C(=O)NNCc1ccc(O)c(O)c1O (centres undefined)
inactive: all assays above

Cc1cc(C(C)(C)C)c(O)c(C)c1CC1=NCCN1
not listed: [1] | [7]
inactive: all other assays above

C=C(C)C(=O)OCc1ccccc1
not listed: [1] | [2] | [6]
inactive: all other assays above

CC(=O)N[C@@H](CCC(=O)O)C(=O)O
inactive: all assays above

CCOC(=O)/C=C/c1ccccc1
not listed: [2]
inactive: all other assays above
